According to article PMC5540273 (PLoS ONE, 2017):

What was measured:
Conditions in all cases: concentration: 1 μM, replicates: in singlicate; n = 1
[1] = system: TNNI3K
[2] = system: T1, TRKA
T1 construct: gene NTRK1

[3] = system: TRKB
[4] = system: T2, TRKC
T2 construct: gene NTRK3

[5] = system: TRPM6
[6] = system: TSSK1B
[7] = system: TSSK3
[8] = system: TTK
[9] = system: TXK
[10] = system: TYK2(JH1domain-catalytic)
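Also: KINOMEscan kinase panel screen.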

Row | Compound | %Inh [1] [%] | %Inh [2] [%] | %Inh [3] [%] | %Inh [4] [%] | %Inh [5] [%] | %Inh [6] [%] | %Inh [7] [%] | %Inh [8] [%] | %Inh [9] [%] | %Inh [10] [%]
1 | Cc1ccc(C)c(NC(=O)NC2CCN(c3ccnc(Nc4ccc(F)cc4)n3)C2)c1 (centres unmarked) [GSK1379720] | 4 | 0 | 51 | 65 | 14 | 0 | 15 | 13 | 16 | 36
2 | O=C(Nc1n[nH]c2cc(-c3ccoc3)ccc12)C1CC1 [SB-738481] | 0 | 30 | 25 | 49 | 0 | 0 | 0 | 0 | 20 | 51
3 | COc1cc(Nc2ncc3c(C)nc(-c4cc5ccccc5[nH]4)n3n2)cc(OC)c1OC [GW869516] | 33 | 4 | 0 | 0 | 0 | 6 | 0 | 36 | 10 | 0
4 | CN(c1ccc(NC(=O)Nc2cc(C(F)(F)F)ccc2F)cc1)c1ccnc(Nc2ccc(S(N)(=O)=O)cc2)n1 [GW809893] | 93.3 | 100 | 97.6 | 98.7 | 31 | 5 | 9 | 22 | 26 | 44
5 | FC(F)(F)c1ccc(/C=C/c2cncnc2Nc2ccc3[nH]c(Cc4ccccc4)nc3c2)cc1 [GW709199] | 0 | 0 | 8 | 0 | 0 | 0 | 0 | 0 | 0 | 41
6 | CC(C)(C)c1ccc2nccc(Nc3cccc(O)c3)c2c1 [GW856795] | 0 | 72 | 40 | 31 | 0 | 0 | 60 | 0 | 79 | 42
7 | Cc1ccc(F)c(C(=O)Nc2cccc(-c3nn4ccccc4c3-c3ccnc(Nc4cccc(F)c4)n3)c2)c1F [GSK361061] | 37 | 33 | 0 | 0 | 36 | 10 | 19 | 39 | 52 | 0
8 | CSc1cccc2c(-c3ccncn3)c(-c3ccc(F)cc3)nn12 [GW514786] | 6 | 16 | 0 | 0 | 17 | 0 | 22 | 8 | 0 | 0
9 | Cc1cccc(NC(=O)Nc2ccc(Oc3ncnc4ccn(C)c34)cc2)c1 | 0 | 20 | 35 | 57 | 0 | 19 | 0 | 0 | 0 | 0
10 | Cl.c1ccc(-c2ccc3c(Nc4ccc5[nH]ccc5c4)ccnc3c2)nc1 [GW440138] | 0 | 0 | 9 | 23 | 0 | 0 | 5 | 0 | 0 | 29
11 | C[C@@H]1CC[C@@H](C(=O)Nc2ccccc2)CN1c1cc(-c2ccc3c(N)n[nH]c3c2)nc(N)n1 [GSK2286062] | 0 | 12 | 0 | 13 | 0 | 0 | 0 | 9 | 0 | 15
